Measurements as given in PubChem BioAssay (NCATS).
For part of these data: Entries with a potency or affinity are not part of this list. The source made the active and inactive calls. No rule for the calls is given here.

What was measured:
[1] = Ebola virus entry assay, reporter ratio channel; AC50: Channel type: primary unless noted; outcome: Channel type: primary unless noted
[2] = Ebola virus entry assay, blue channel (ratio component)

| Compound | outcome [1] | outcome [2] | AC50 [1] |
| --- | --- | --- | --- |
| C/C=C/C=N/NC(=O)c1ccncc1 | inactive | inactive |  |
| Cc1cccc(C)c1OCC(=O)N[C@@H](Cc1ccccc1)[C@@H](O)C[C@H](Cc1ccccc1)NC(=O)[C@H](C(C)C)N1CCCNC1=O |  |  | 39.8 µM (active) |
| Clc1ccc2c(c1)Nc1ccccc1S2 | inactive | inactive |  |
| O=S(=O)(O)c1ccc2nc(-c3ccccc3)[nH]c2c1 | inactive | inactive |  |
| NC[C@H]1O[C@H](O[C@H]2[C@H](O[C@@H]3O[C@H](CO)[C@@H](O)[C@H]3O)C(O)[C@H](N)C[C@@H]2N)[C@H](N)[C@@H](O)[C@@H]1O (some centres undefined) | inactive | inactive |  |
| CC(C)(C)CC(C)(C)c1ccc(OCCOCC[N+](C)(C)Cc2ccccc2)cc1 |  |  | 2.51 µM (active) |
| CC(CN(C)C)C(C)(O)Cc1ccc(Cl)cc1 (centres undefined) |  |  | 28.2 µM (active) |
| CC(C)C(=O)c1c(C(C)C)nn2ccccc12 | inactive | inactive |  |
| OCc1cccnc1 | inactive | inactive |  |
| OC[C@@H](O)[C@@H](O[C@@H]1O[C@H](CO)[C@H](O)[C@H](O)[C@H]1O)[C@H](O)[C@@H](O)CO | inactive | inactive |  |
| N=C(N)N1CCc2ccccc2C1 | inactive |  |  |
| c1ccc2c(CC3=NCCN3)cccc2c1 |  |  | 39.8 µM (active) |
| O=C1OC(CN2CCOCC2)CN1/N=C/c1ccc([N+](=O)[O-])o1 (centres undefined) | inactive | inactive |  |
| CCCCCCCCCCCCCCCCOP(=O)([O-])OCC[N+](C)(C)C | inactive |  |  |
| CN(c1nccc(=O)[nH]1)C1CCN(c2nc3ccccc3n2Cc2ccc(F)cc2)CC1 | inactive | inactive |  |
| CC(=O)Nc1ccc(OCC(O)CNC(C)C)cc1 (centres undefined) | inactive | inactive |  |
| O=C(O)Cn1c(=O)n(Cc2ccc(Br)cc2F)c(=O)c2ccc(Cl)cc21 | inactive | inactive |  |
| NCCc1ccn[nH]1 | inactive | inactive |  |
| O=C(/C=C/c1ccccc1)OCc1ccccc1 | inactive | inactive |  |
| CC(C)(C)NC[C@H](O)COc1cccc2c1CCCC2=O | inactive | inactive |  |
| CCS(=O)(=O)c1ccc(OC)c(C(=O)OC)c1 | inactive | inactive |  |
| CCCCCCCCCCCCCCCCCCO | inactive | inactive |  |
| Nc1c(I)cc(I)c(C(=O)N(CCC(=O)O)c2ccccc2)c1I | inactive | inactive |  |
| O=c1[nH]cnc2nc[nH]c12 | inactive | inactive |  |

| Compound | outcome [1] | outcome [2] | AC50 [1] |
| --- | --- | --- | --- |
| COc1cc(C=C2CCC/C(=C\c3ccc(O)c(OC)c3)C2=O)ccc1O |  |  | 28.2 µM (active) |
| O=C(NCC1CCCCN1)c1cc(OCC(F)(F)F)ccc1OCC(F)(F)F (centres undefined) |  |  | 35.5 µM (active) |
| CO[C@]12C[C@@H](COC(=O)c3cncc(Br)c3)CN(C)[C@@H]1Cc1cn(C)c3cccc2c13 |  |  | 20 µM (active) |
| CC(C)(C)NCC(O)COc1ccc(NC(=O)NC2CCCCC2)cc1 (centres undefined) |  |  | 39.8 µM (active) |
| CC(=O)c1cc2ccccc2s1 | inactive | inactive |  |
| COC(=O)c1ccccc1C(=O)c1ccc(OCCN2CCCCC2)cc1 |  |  | 14.1 µM (active) |
| OCCc1ccccc1 | inactive | inactive |  |
| COc1cc(C(=O)N2CCOCC2)cc(OC)c1OC | inactive | inactive |  |
| O=C(N/N=C/c1ccccc1O)c1ccncc1 | inactive | inactive |  |
| Nc1ncnc2c1ncn2[C@@H]1O[C@H](CO)[C@@H](O)[C@H]1O | inactive | inactive |  |
| CNCc1ccccc1 | inactive | inactive |  |
| O=C1c2ccccc2CCc2ccccc21 | inactive | inactive |  |
| Cc1c(C)c2c(c(C)c1O)CCC(C)(COc1ccc(CC3SC(=O)NC3=O)cc1)O2 (centres undefined) | inactive |  |  |
| Nc1ccc([N+](=O)[O-])c(C(F)(F)F)c1 | inactive | inactive |  |
| Cc1ccccc1N1CCN(CCc2nnc3n2CCCC3)CC1 | inactive | inactive |  |
| CCCOc1ccc2c(c1)CC[C@@H]1[C@@H]2CC[C@]2(C)C(OC)CC[C@@H]12 (some centres undefined) | inactive | inactive |  |
| O=[N+]([O-])c1ccc(/C=N\O)o1 | inactive | inactive |  |
| Cn1c(=O)c2c(ncn2CC(=O)O)n(C)c1=O | inactive | inactive |  |
| Nc1ccc(S(=O)(=O)Nc2ccnn2-c2ccccc2)cc1 | inactive | inactive |  |
| COc1cc(C(=O)N2CCCCCCC2)cc(OC)c1OC | inactive | inactive |  |
| COC(=O)/C=C(/C)N | inactive | inactive |  |
| O=C1O[C@H](CO)[C@@H](O)[C@H](O)[C@H]1O | inactive | inactive |  |
| O=C(O)CCCC[C@@H]1SC[C@@H]2NC(=O)N[C@@H]21 | inactive | inactive |  |
| CC(=O)Nc1c(I)c(NC(C)=O)c(I)c(C(=O)O)c1I | inactive | inactive |  |
